# Compounds with a hit are over-represented: about 2.4% of the library has one in this group of screens.
# D2 antagonist: D2 dopamine receptor (human) antagonism; 340,000 compounds, 2% hits; P14416; HEK293 TREx D2 cells, calcium flux, dopamine EC80; inhibition, % at 10 µM; in the data active means inhibition above about 30%; inactive means below that, where a call was filed; further: 0% is about no effect
#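 Measurement of antagonist activity uses fluorescent calcium dye in inducible HEK293 T-REx D2 cells: 10 s baseline, compound addition with 180 s read, EC80 dopamine addition with a further 180 s read.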
# D2 PAM-1: D2 dopamine receptor (human) potentiation; HEK293 T-REx D2, calcium flux, EC20 dopamine potentiation; P14416; AID 485347; potentiation, % at 10 µM; 340,000 compounds, 0.34% hits;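 active means potentiation over 3 SD above the plate norm, cut at about 30% in these data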; further: 0% is about no effect
#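 Tetracycline-induced HEK293 T-REx cells force-coupled to calcium signalling expressed D2; compounds were pin-added after a 10 s baseline, read kinetically 180 s, then an EC20 dopamine challenge followed with a further 180 s calcium read.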
# D2 ag-1: human D2 receptor agonism in beta-arrestin assay; DiscoveRx PathHunter D2 beta-arrestin, luminescence, 90 min; 100% = 57 uM dopamine signal; AID 624465; P14416; activation, % (concentration not given with the values); 360,000 compounds, 0.084% hits; in the data active means activation above about 40%; inconclusive means between about 15% and that limit
#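 DiscoveRx PathHunter D2 beta-arrestin cells (2,100/well) attached overnight, then compound-stimulated 90 min at 37 C in HBSS/10 mM HEPES/0.1% Tween-20 buffer; beta-galactosidase complementation read by luminescence after 1 h at ambient temperature. Dopamine 57 uM final (EC100) as control.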
# D2 PAM-2: potentiates the human D2 dopamine receptor allosterically | 360,000 compounds, 0.23% hits | AID 624464 | potentiation, % (concentration not given with the values) | DiscoveRx D2 beta-arrestin cells, luminescence, 90 min; 100% = 57 uM dopamine signal; in the data active means potentiation above about 50%; inconclusive means mostly about 30% to 49%
#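 PathHunter beta-arrestin assay in DiscoveRx D2 cells. Compounds were added with an EC20 of dopamine (50 nM final) for 90 min at 37 deg C. Luminescence was read 1 h after detection reagent, with 57 uM dopamine as the EC100 control.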
# D2 ag-2: D2 dopamine receptor (human) agonism. P14416. HEK293 T-REx D2 cells, calcium flux agonist mode. activation, % at 2 µM. 340,000 compounds, 0.53% hits;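 active means activation over 3 SD above normal in the single-dose calcium agonist read, cut at about 30% in these data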; further: 0% is about no effect
#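 HEK293 Trex D2 cells, tetracycline-induced, o/n 30 C 5% CO2; no-wash Ca dye, RT 30–90 min; 10-cycle baseline, 23 nl cpd added, kinetic Ca read 180 s; agonist hits = positive Ca response.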
# D3 ag: D3 receptor agonism confirmed, beta-arrestin readout; shares compounds with D2 ag-2; DiscoveRx D3 beta-arrestin cells, luminescence, 90 min; Potency, µM (highest dose often 76.9 µM), inactives show at the highest dose activation, hits mostly activators; 2,300 compounds, 4% hits;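 further: potency means the concentration at half of the fitted maximal effect; 100% = dopamine control response; nearly all actives have a fitted effect of over 70% in size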
# Target sequence (P35462 whole entry, looked up): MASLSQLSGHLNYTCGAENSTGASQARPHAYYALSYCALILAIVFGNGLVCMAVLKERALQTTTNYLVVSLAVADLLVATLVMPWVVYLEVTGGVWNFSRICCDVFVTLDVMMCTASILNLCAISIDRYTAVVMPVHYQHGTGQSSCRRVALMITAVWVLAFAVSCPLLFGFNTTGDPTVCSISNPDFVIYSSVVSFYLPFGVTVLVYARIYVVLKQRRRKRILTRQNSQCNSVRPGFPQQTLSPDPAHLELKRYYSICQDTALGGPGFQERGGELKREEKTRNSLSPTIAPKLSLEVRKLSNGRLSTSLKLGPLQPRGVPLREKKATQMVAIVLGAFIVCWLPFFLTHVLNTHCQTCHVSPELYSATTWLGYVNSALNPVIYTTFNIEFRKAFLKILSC
# D2 ag-3: activates human D2 dopamine receptor in D3 counterscreen; shares compounds with D2 ag-2; DiscoveRx PathHunter D2 beta-arrestin, luminescence, 90 min; response scale: percent relative to full dopamine signal; Potency, µM (doses to about 76.9 µM), for the others: at the highest dose activation, actives largely listed as activators; 2,300 compounds, 5.9% hits; AID 720507; further: potency means the concentration at half of the fitted maximal effect; % of control where 0% means no effect; nearly all actives have a fitted effect of over 70% in size
# Starred values were filed as active, the others as inactive; u = inconclusive; x = not tested or not shown. Unless noted, the call rests on the fitted dose curve; in most records, active means well fitted activation curve with a large enough effect; inconclusive means small, poorly fitted or top-dose-only effect; inactive means flat fitted curve, though single readings scatter.
SMILES,D2 antagonist,D2 PAM-1,D2 ag-1,D2 PAM-2,D2 ag-2,D3 ag,D2 ag-3
c1ccc(OCCOCCN2CCN(C(c3ccccc3)c3ccccc3)CC2)cc1,-36.6,-35.6,-5.8,-27.1,-0.7,x,x
CN(CCNC(=O)c1ccc(CS(=O)(=O)c2ccc(Br)cc2)o1)CCc1ccccc1,24.2,-25.3,-2.4,-13.3,53.4*,-21.0%,14.1%
O=c1cc(-c2cccs2)oc2ccc(Cl)cc12,-1.3,0.5,-3.4,-15.6,-0.8,x,x
CCOc1ccc(NC(=O)CN2C(=O)C(c3ccccc3)=NC23CCC(C)CC3)cc1 (stereo not drawn),x,-3.1,x,x,1.6,x,x
O=C(c1ccccc1)N1N=C(C(F)(F)F)CC1(O)c1ccc(F)cc1 (stereo not drawn),-26.8,8.4,-3.4,-4.0,-0.4,-11.6%,-0.7%
COc1cccc(CN2CCN(C3CCN(c4ccccc4C)CC3)CC2CCO)c1 (stereo not drawn),27.1,-26.5,-7.6,-8.0,59.8*,-12.1%,2.8%
COc1ccc(CNC(=O)Nc2cc(C)ccc2C)cc1,5.3,-7.8,-4.7,-8.4,1.4,x,x
c1ccc(CCCNCC2COc3ccccc3O2)cc1 (stereo not drawn),85.9*,-33.1,10.3,-18.4,47.8*,u,14.3%
O=C(CC(c1cccs1)N1Cc2ccccc2C1=O)Nc1ccccc1 (stereo not drawn),x,0.7,x,x,0.1,x,x
O=C(NCCN1CCN(c2ccccc2)CC1)Nc1ccccc1Cl,34.6*,-26.0,-5.4,-5.6,63.5*,u,11.4%
Cn1c(C(=O)O)c(CC(=O)NCC2COc3ccccc3O2)c2ccccc21 (stereo not drawn),41.9*,1.0,-3.6,11.2,-0.2,-9.2%,u
COc1ccc(C(=O)N=C2SC3CS(=O)(=O)CC3N2Cc2ccccc2)cc1OC (stereo not drawn),15.4,25.4,-2.1,-4.6,0.2,u,12.3%
O=C(NNC(=O)c1ccccc1Br)c1ccccc1Cl,1.6,1.6,1.0,-4.5,0.0,x,x
Cc1c(Nc2c3ccccc3nc3ccccc23)c(=O)n(-c2ccccc2)n1C,0.5,-4.2,0.2,5.7,0.2,x,x
COc1ccc(C)cc1NC(=O)CCN1CCN(C/C=C/c2ccccc2)CC1,68.0*,-25.0,3.9,-0.4,69.9*,6.8%,u
NS(=O)(=O)c1ccc(CCNC(=O)C2CCN(S(=O)(=O)c3ccccc3)CC2)cc1,-10.8,7.0,-2.8,-3.3,-0.8,x,x
c1cnc2ccc(C(c3nnnn3C3CCCCC3)N3CCN(C4CCCCC4)CC3)cc2c1 (stereo not drawn),x,x,-3.0,-4.5,x,x,x
CC(=O)c1cccc(NC(=O)c2nc3ccccc3n(C)c2=O)c1,x,1.7,x,x,0.2,x,x
CC(C)c1nc2ccc(C(=O)NCCCN3CCN(c4ccccc4F)CC3)cc2o1,x,-25.6,x,x,x,x,x
O=C(c1cc(-c2ccco2)on1)N1CCN(c2ccccc2)CC1,0.3,-14.0,-0.2,-3.8,45.3*,-5.5%,-0.4%
CC(=O)NC1CC2CCCC(C1)N2C(=O)Nc1c(C)cccc1C (stereo not drawn),x,x,0.7,-5.7,x,x,x
CC(CCc1ccc(O)cc1)NCc1ccc(Br)cc1 (stereo not drawn),31.7*,-14.6,0.5,-16.0,38.8*,u,2.2%
S=C(Nc1ccc(Cl)cc1Cl)N1CCN(c2ccccn2)CC1,18.2,1.1,2.2,-1.3,7.8,x,x
O=S(=O)(c1ccc2ccccc2c1)N1CCOCC1,-3.6,25.4,1.0,-5.4,1.2,x,x
Cc1cccc(CNC(=O)Cn2ccc3cc(S(=O)(=O)N4CCC(C)CC4)ccc32)c1,x,-1.9,x,x,0.6,x,x
SMILES,D2 antagonist,D2 PAM-1,D2 ag-1,D2 PAM-2,D2 ag-2,D3 ag,D2 ag-3
CC(C)(C)CC(=O)Nc1nnc(CCc2ccccc2)s1,8.2,10.8,-0.1,-8.6,0.1,x,x
COc1ccc(Cl)cc1NC(=O)Cc1ccc(NC(=O)N2CCCCc3ccccc32)cc1,x,-8.8,x,x,0.5,x,x
CCCCN(C)C(=O)C1CCCN(c2ncnc3onc(-c4ccc(F)cc4)c23)C1 (stereo not drawn),x,3.0,x,x,-0.9,x,x
CCOC(=O)CN1CC23C=CC(O2)C(C(=O)NC2CCCCC2)C3C1=O (stereo not drawn),-7.5,3.6,-3.6,2.3,0.2,x,x
Cc1ccc(C)n1-c1c(C(=O)NCCCN2CCN(c3ccc(F)cc3)CC2)sc2ncccc12,x,-27.5,x,x,x,x,x
N#C/C(=C\c1ccc(N2CCOCC2)o1)C(=O)Nc1ccc(O)cc1,-0.6,12.1,-7.8,-12.6,17.1,x,x
CC(C)Sc1ncnc2c1oc1ccccc12,7.7,-7.7,-1.0,-15.2,-0.5,-9.6%,-1.3%
CCOc1c(Cl)cc(Cl)cc1CNCCSc1nnnn1C,x,x,x,x,0.0,x,x
OCCSc1ncnc2c1oc1ccccc12,6.8,5.5,-2.2,-20.9,0.8,x,x
O=C1CC(c2nc3ccccc3n2CCCCOc2ccccc2)CN1c1ccccc1Cl (stereo not drawn),x,-1.4,x,x,-0.1,x,x
CCOC(=O)c1c(C)oc2nc(C)nc(NCCCN3CCN(c4cc(C)ccc4C)CC3)c12,x,-5.8,x,x,x,x,x
O=C(COc1ccc(F)cc1)Nc1ccc2nc(SCC(=O)N3CCOCC3)sc2c1,x,14.1,x,x,-1.9,x,x
CN(CCOc1cccc2ccccc12)Cc1ccccc1,x,-29.4,u,0.2,x,7.5%,16.2%
CCc1nc(C)cn1S(=O)(=O)c1cc(C)c(OC)cc1C,-19.6,-22.0,-4.7,-2.5,63.6*,5.0%,3.0%
CCOC(=O)N1CCC(NC(=O)c2cnn(-c3ccc(F)cc3)c2-n2cccc2)CC1,x,3.2,x,x,-0.6,x,x
COc1cc([C@@H]2OC[C@@H]3[C@H]2CO[C@@H]3c2ccc3c(c2)OCO3)ccc1O,x,x,0.0,-5.4,x,x,x
COc1ccc(S(=O)(=O)NCCS(=O)(=O)N2CCN(c3ccccc3)CC2)cc1C,x,26.1,x,x,x,x,x
Cc1cccc(C2CN(C)CCc3c2cc(O)c(O)c3Cl)c1 (stereo not drawn),79.2*,-22.9,5.6,-16.3,51.7*,u,29.4%
CC(=O)c1ccc(NC(=O)CSC2=Nc3ccccc3N=C(c3ccc(F)cc3)C2)cc1,x,12.0,x,x,0.1,x,x
CCn1cc(C(=O)N(C)c2ccc(C(C)C)cc2)c2cc(OC)c(OC)cc2c1=O,x,8.8,x,x,-1.2,x,x
COc1ccccc1CNC(=O)CSc1ncc(S(=O)(=O)c2ccc(C)c(Cl)c2)c(=O)[nH]1,x,-2.4,x,x,0.6,x,x

# Source: PubChem BioAssay
